High-throughput results as filed in PubChem BioAssay.
In the library only some 3.8% were active in any assay of this set; here they are far more common.
esBAF inh: inhibitors of esBAF chromatin remodeling in mouse ES cells. hit rate 2% among 350,000. Bmi1-luciferase knock-in reporter, 24 h; 100% = twice the neutral-well signal. reporter increase, % at 12.5 µM; in the data active means activation above about 40%; inconclusive means no clear call, values can overlap the other calls;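 further: a rise in the Bmi1 reporter signal indicates esBAF inhibition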
HSF1 activator: increases HSF-1 driven luciferase reporter signal | hit rate 1.7% among 300,000 | AID 504408 | activation, % at 9 µM | NIH3T3-HGL HSF-1 luciferase reporter, MG132, 8 h; 100% = twice DMSO control signal;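 active means mean replicate activation of at least 50% with a set share of replicates each reaching 50%; inconclusive means only one of those two conditions met; inactive means mean below 50% and too few replicates reaching it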
MITF act: activators of MITF-driven TRPM1 promoter activity in SK-MEL-5 cells; hit rate 0.75% among 300,000; activation, % at 12.5 µM; SK-MEL-5 TRPM1-promoter luciferase, 24 h; % of positive control, neutral wells = 0;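 active means mean activation of at least 80% with every replicate also reaching 80%; inconclusive means mean reaches 80% but some replicate falls short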
Wnt bcat act: activators of Wnt/beta-catenin signaling. Wnt/beta-catenin reporter cell assay, activator, plate reader. activation, % at 9.35 µM. hit rate 1.2% among 300,000. AID 743398; in the data active means activation above about 30%, passing the limit was not always enough; inconclusive means no clear call, values can overlap the other calls
HSF1 inh: HSF1 inhibition; activity change, negative = inhibition, % at 7.5 µM (by protocol); NIH3T3-HGL HSE-luciferase, MG132-induced, luminescence 8 h; hits give low values; hit rate 0.77% among 300,000;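 active means more than half of replicate wells show activity change below -50%, luminescence cut by over half; inconclusive means some wells, but at most half, below -50%; inactive means no replicate well below -50%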;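 further: luciferase reports HSF-1 transcriptional activity via heat shock element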
Of the large screens only hits and unclear results are named; the others gave an inactive call.

O=C(O)Cn1cc(/C=N/Nc2ccc([N+](=O)[O-])cn2)c2ccccc21	none
CCOc1ccc(-c2nc(CSc3nnc(N)s3)cs2)cc1OC	esBAF inh 47 (no result: Wnt bcat act)
Cc1ccc(/C=C/C(=O)Nc2ccc(S(=O)(=O)Nc3ncccn3)cc2)cc1	none (no result: esBAF inh)
CCOC(=O)CSc1nc2cccnc2n1C	none
CCC(=O)N(C)C[C@@H]1Oc2cc(C#CC(C)(C)O)ccc2S(=O)(=O)N([C@H](C)CO)C[C@H]1C	none (no result: HSF1 activator, MITF act, Wnt bcat act, HSF1 inh)
O=C(Nc1ccc(OCc2ccccc2)cc1)c1ccccc1	none (no result: esBAF inh)
CC(=O)N1CCN(c2ccc(NC(=O)c3cccc(C)c3)cc2)CC1	none (no result: MITF act)
O=C(C[C@H]1CC[C@@H]2[C@H](COC[C@@H](O)CN2Cc2ccncc2)O1)NCC1CC1	none (no result: HSF1 activator, MITF act, Wnt bcat act, HSF1 inh)
COc1ccc(NC(=O)Nc2cc(C)ccc2OC)cc1	none (no result: Wnt bcat act)
CC(=O)c1c(C)[nH]c(C(=O)Nc2nc(-c3ccccc3)c(C)s2)c1C	MITF act 111 (no result: esBAF inh, Wnt bcat act)
CC(=O)c1ccc(NC(=O)Nc2ccccc2)cc1	esBAF inh 48 (no result: Wnt bcat act)
COc1cccc(NC(=O)COC(=O)c2c(F)cccc2F)c1	none (no result: esBAF inh, Wnt bcat act)
C[C@H](CO)N1C[C@H](C)[C@H](CN(C)Cc2ccc(Cl)c(Cl)c2)Oc2c(NS(=O)(=O)c3ccc(Cl)cc3)cccc2C1=O	none (no result: HSF1 activator, MITF act, Wnt bcat act, HSF1 inh)
O=c1oc2ccccc2c2[nH]ccc12	none
CC(=O)Nc1ccc(S(=O)(=O)Nc2ccc(Cc3ccncc3)cc2)cc1	none
COc1cc2c(cc1NC(=O)COc1ccccc1OC)oc1ccccc12	none (no result: Wnt bcat act)
CCNC(=O)C[C@@H]1CC[C@@H]2[C@@H](COc3ccc(NS(C)(=O)=O)cc3C(=O)N2C)O1	none (no result: HSF1 activator, MITF act, Wnt bcat act, HSF1 inh)
CCC(=O)Nc1nc(N)n(-c2ccccc2)n1	none (no result: MITF act)
O=C(Nc1sc2c(c1C(=O)O)CCC2)c1ccccc1	esBAF inh 53, Wnt bcat act inconclusive
COC(=O)c1cn(CCOc2ccc(C)cc2)c2ccccc12	HSF1 activator 100
CC(=O)Nc1sc2c(c1-c1nc3ccccc3s1)CN(C(C)C)CC2	Wnt bcat act 58.2 (no result: HSF1 activator, HSF1 inh)
c1ccc(-c2cn(CC3CCCCC3)nn2)cc1	esBAF inh 65, Wnt bcat act 32
O=c1oc2ccccc2nc1/C=C(\O)c1ccccc1	Wnt bcat act 40 (no result: esBAF inh, MITF act)
COc1ccc(CN(C)C[C@H]2Oc3ccc(NC(=O)Nc4ccc5c(c4)OCO5)cc3C(=O)N([C@@H](C)CO)C[C@@H]2C)cc1	none (no result: HSF1 activator, MITF act, Wnt bcat act, HSF1 inh)
COc1ccc(NC(=O)Nc2ccc3c(c2)C(=O)N([C@@H](C)CO)C[C@H](C)[C@H](CN(C)Cc2ccc4c(c2)OCO4)OCCCC[C@H](C)O3)cc1	none (no result: HSF1 activator, MITF act, Wnt bcat act, HSF1 inh)
CCCc1nc(Nc2nc3ccccc3o2)nc(C)c1C(=O)OCC	esBAF inh 63, HSF1 activator 64, MITF act 116 (no result: Wnt bcat act)
O=C(NC(=S)Nc1ccc(N2CCCCC2)cc1)c1ccc2c(c1)OCCO2	HSF1 inh -61 (no result: esBAF inh)
COc1ccc(CCC(=O)Nc2ccc(-c3noc(-c4ccc(OC)c(OC)c4)n3)cc2)cc1	esBAF inh 43 (no result: Wnt bcat act)
CC(=O)c1ccc(N2CCN(C(=O)c3ccc(Cn4c(=S)[nH]c5ccc(N6CCOCC6)cc5c4=O)cc3)CC2)cc1	esBAF inh 61
COc1ccc(OC)c(-c2cc(C(=O)Nc3cc(C)on3)no2)c1	HSF1 inh -64 (no result: Wnt bcat act)
Cc1cccc(C)c1OCc1cc(C(=O)N2CC3C[C@@H]4CC2C[C@H](C3)C4)no1	esBAF inh 82.2, MITF act 114.6, Wnt bcat act 36.3
CCn1c(C)cc(C(=O)CSc2nnnn2C2CCCC2)c1C	MITF act 105 (no result: HSF1 activator, HSF1 inh)
Cc1ccc(NC(=O)c2cccs2)cc1NC(=O)c1cccc(F)c1	HSF1 activator 58 (no result: MITF act)
COc1cc(/C=N/O)ccc1OCc1ccc(Cl)cc1	HSF1 activator 108 (no result: esBAF inh, MITF act)
CCCC#Cc1cnc2c(c1)C(=O)N([C@@H](C)CO)C[C@H](C)[C@@H](CN(C)C(=O)Nc1cccc(F)c1)O2	none (no result: HSF1 activator, MITF act, Wnt bcat act, HSF1 inh)
Cc1nc(-c2ccc(NC(=O)C3CCCCC3)cc2)cs1	esBAF inh 68.1, HSF1 activator 56.8 (no result: Wnt bcat act)
CC(C)=CC(=O)Nc1nnc(-c2ccccc2)s1	none
Cc1ccc(NC(=O)NC(=S)NC(=O)c2ccccc2)cc1	HSF1 activator 54 (no result: esBAF inh)
Cc1cccc(C(=O)NNC(=O)CCn2nnc3ccccc32)c1	HSF1 activator 88.8 (no result: esBAF inh)
CC(C)=CC(=O)OCc1cc([N+](=O)[O-])cc2c1OCOC2	Wnt bcat act 41.1 (no result: esBAF inh)
CC(Oc1ccc(F)cc1Br)c1nc2ccccc2c(=O)[nH]1 (stereo not drawn)	HSF1 activator 65
CC(=O)c1sc(Nc2nc3ccc(F)cc3s2)nc1C	HSF1 activator 82, Wnt bcat act 67 (no result: esBAF inh)
CS(=O)(=O)Nc1ccc2c(c1)[C@@H]1C[C@H](CC(=O)N3CCCCC3)O[C@@H](CO)[C@@H]1O2	none (no result: HSF1 activator, MITF act, Wnt bcat act, HSF1 inh)
Cc1ccc(-n2c(COc3ccccc3)nnc2SCC(=O)O)cc1	Wnt bcat act 62.1 (no result: HSF1 activator, MITF act, HSF1 inh)
N#CCSc1ccc(-c2nc3ccccc3[nH]2)cn1	Wnt bcat act 34.4 (no result: esBAF inh)
O=c1oc(CCCO)cc2ccc(C#Cc3ccsc3)cc12	esBAF inh 67, MITF act 121, Wnt bcat act 46 (no result: HSF1 activator, HSF1 inh)
COc1ccccc1S(=O)(=O)N[C@@H]1CC[C@@H](CCNC(=O)C2CC2)O[C@H]1CO	none (no result: HSF1 activator, MITF act, Wnt bcat act, HSF1 inh)
O=C(Nc1ccc(Cc2ccncc2)cc1)c1cccc([N+](=O)[O-])c1	none
C/C(=N\NC(=O)c1ccc(CN2CCOCC2)cc1)c1ccc(NC(=O)c2ccccc2)cc1	esBAF inh 66
COc1ccccc1/C=C/C(=O)NCc1ccccn1	none (no result: esBAF inh)
Oc1ccc(O)c(C=NNC(=S)NC2CC3CC2C2C=CCC32)c1 (stereo not drawn)	none (no result: HSF1 activator, MITF act, HSF1 inh)
COc1cccc(C(=O)NCCS(=O)(=O)NCCc2ccccc2)c1	HSF1 activator 59
Cc1nc(NC(=O)c2ccco2)sc1C(=O)O	none
Cc1[nH]n(-c2ccccc2)c(=O)c1N=Nc1ccc2c(c1)OCCO2	Wnt bcat act 35.2 (no result: esBAF inh, HSF1 activator, HSF1 inh)
O=C(Nc1nc2ccc([N+](=O)[O-])cc2s1)c1c(F)cccc1F	none
CO[C@H]1CN(C)C(=O)c2ccc(NC(=O)C3CCCCC3)cc2OC[C@H](C)NC[C@H]1C	none (no result: HSF1 activator, MITF act, Wnt bcat act, HSF1 inh)
CCN(CC)C(=O)C1CCCN(c2ccc([N+](=O)[O-])cc2/C=N/NC(=O)c2ccc([N+](=O)[O-])cc2)C1 (stereo not drawn)	HSF1 inh -78.4 (no result: MITF act, Wnt bcat act)
Cc1ccc(N2CC(C(=O)Nc3ccc4c(c3)OCCO4)CC2=O)cc1C (stereo not drawn)	none
O=C(Nc1ccc(NC(=O)c2cccs2)cc1)c1ccco1	esBAF inh 48, MITF act 98 (no result: Wnt bcat act)
CN1C(=O)c2cc(NC(=O)C3CCCC3)ccc2OC[C@@H]2O[C@@H](CC(=O)NCC(F)(F)F)CC[C@@H]21	none (no result: HSF1 activator, MITF act, Wnt bcat act, HSF1 inh)
Clc1ccccc1N=C1NN=C(c2cccs2)CS1	esBAF inh 66
Cc1ccc(C)c(CNC(=O)Nc2ccccc2)c1	esBAF inh 51, HSF1 activator 57, MITF act 86
O=C(N/N=C/C(Br)=C/c1ccccc1)c1ccccc1[N+](=O)[O-]	none
